Measured values reported in PubChem BioAssay AID1159580 (chemical genetic matrix, 2015).
About 2,000 (36%) of roughly 5,500 compounds were called active. Not shown: some 18% with an inconclusive outcome. Cut-off read from the data, not from the text of the source: active = normalized growth mostly below about 0.91 (no sharp cut-off); inconclusive = no clear call, values can overlap the other calls; inactive = mostly above about 0.92. Some of the results follow.

Experiment: chemical genetic growth profiling, strain panel (AID 1159580);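 note: tested at 20 µM; growth read once vehicle control cultures reached saturation at 30 °C; 1 = growth at the plate median or of vehicle wells; lower values mean less growth of the strain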
Settings: growth OD

Measured: normalized growth

CCC(C)C(=O)O[C@H]1[C@H](O)C2C(CN3CC(C)CCC3[C@@]2(C)O)C2C[C@]34O[C@]5(O)C(OC(=O)C(C)(O)CC)CC[C@@]3(C)C5C(OC(C)=O)[C@@H](OC(C)=O)C4[C@@]21O (stereo partly specified)
inactive: S. cerevisiae deletion strains, locus YKL009W, strain mrt4, active compounds read low 1.01 | S. cerevisiae deletion strains, locus YKL068W, active compounds read low 1.01 | S. cerevisiae deletion strains, locus YKL085W, strain MDH1 (second series), active compounds read low 1.03 | S. cerevisiae deletion strains, locus YKL085W, strain MDH1, active compounds read low 1.03 | S. cerevisiae deletion strains, locus YKL160W, strain elf1, active compounds read low 1.04 | S. cerevisiae deletion strains, locus YKL190W, strain CNB1, active compounds read low 1 | S. cerevisiae deletion strains, locus YKR001C, strain vps1, active compounds read low 0.983 | S. cerevisiae deletion strains, locus YKR026C, strain gcn3, active compounds read low 1.01 | S. cerevisiae deletion strains, locus YKR091W, strain srl3, active compounds read low 1.02 | S. cerevisiae deletion strains, locus YLL001W, strain dnm1, active compounds read low 1.02 | S. cerevisiae deletion strains, locus YLL026W, active compounds read low 1.01 | S. cerevisiae deletion strains, locus YLL041C, strain sdh2, active compounds read low 1.04 | S. cerevisiae deletion strains, locus YLR027C, strain aat2, active compounds read low 1.02 | S. cerevisiae deletion strains, locus YLR039C, strain RIC1, active compounds read low 1.02 | S. cerevisiae deletion strains, locus YLR058C, strain SHM2, active compounds read low 1.01 | S. cerevisiae deletion strains, locus YLR102C, strain apc9, active compounds read low 0.995 | S. cerevisiae deletion strains, locus YLR113W, strain HOG1, active compounds read low 0.983 | S. cerevisiae deletion strains, locus YLR221C, strain rsa3, active compounds read low 1.01 | S. cerevisiae deletion strains, locus YLR258W, strain gsy2, active compounds read low 1.01 | S. cerevisiae deletion strains, locus YLR262C, strain YPT6 (second series), active compounds read low 1.02 | S. cerevisiae deletion strains, locus YLR262C, strain YPT6, active compounds read low 1.05 | S. cerevisiae deletion strains, locus YLR268W, strain sec22, active compounds read low 0.984 | S. cerevisiae deletion strains, locus YLR320W, strain mms22, active compounds read low 1.02 | S. cerevisiae deletion strains, locus YLR330W, strain CHS5, active compounds read low 1.01 | S. cerevisiae deletion strains, locus YLR342W, strain FKS1 (second series), active compounds read low 1 | S. cerevisiae deletion strains, locus YLR342W, strain FKS1, active compounds read low 1.01 | S. cerevisiae deletion strains, locus YLR357W, strain rsc2, active compounds read low 1.01 | S. cerevisiae deletion strains, locus YLR370C, strain arc18, active compounds read low 1.03 | S. cerevisiae deletion strains, locus YLR371W, strain rom2, active compounds read low 0.984 | S. cerevisiae deletion strains, locus YLR384C, strain iki3, active compounds read low 1.02 | S. cerevisiae deletion strains, locus YLR418C, strain cdc73, active compounds read low 0.994 | S. cerevisiae deletion strains, locus YML016C, strain PPZ1, active compounds read low 1.01 | S. cerevisiae deletion strains, locus YML032C, strain rad52, active compounds read low 0.989 | S. cerevisiae deletion strains, locus YML120C, strain ndi1, active compounds read low 1.01 | S. cerevisiae deletion strains, locus YML124C, strain tub3, active compounds read low 0.981 | S. cerevisiae deletion strains, locus YMR058W, strain fet3, active compounds read low 1.02 | S. cerevisiae deletion strains, locus YMR078C, strain ctf18, active compounds read low 0.986 | S. cerevisiae deletion strains, locus YMR125W, strain sto1, active compounds read low 1.02 | S. cerevisiae deletion strains, locus YMR129W, active compounds read low 1.02 | S. cerevisiae deletion strains, locus YMR205C, strain PFK2, active compounds read low 1.03 | S. cerevisiae deletion strains, locus YMR223W, strain ubp8, active compounds read low 0.985 | S. cerevisiae deletion strains, locus YMR231W, strain pep5, active compounds read low 1.02 | S. cerevisiae deletion strains, locus YMR263W, strain SAP30, active compounds read low 1 | S. cerevisiae deletion strains, locus YMR307W, strain GAS1, active compounds read low 1.02 | S. cerevisiae deletion strains, locus YNL067W, strain RPL9B, active compounds read low 1.02 | S. cerevisiae deletion strains, locus YNL071W, strain lat1, active compounds read low 1.03 | S. cerevisiae deletion strains, locus YNL128W, strain TEP1, active compounds read low 1.01 | S. cerevisiae deletion strains, locus YNL153C, strain GIM3, active compounds read low 1.01 | S. cerevisiae deletion strains, locus YNL183C, strain NPR1, active compounds read low 0.99 | S. cerevisiae deletion strains, locus YNL209W, strain ssb2, active compounds read low 1.02 | S. cerevisiae deletion strains, locus YNL233W, strain BNI4, active compounds read low 1.01 | S. cerevisiae deletion strains, locus YNL248C, strain rpa49, active compounds read low 1.08 | S. cerevisiae deletion strains, locus YNL250W, strain rad50, active compounds read low 0.984 | S. cerevisiae deletion strains, locus YNL271C, strain bni1, active compounds read low 0.982 | S. cerevisiae deletion strains, locus YNL298W, strain CLA4, active compounds read low 0.991 | S. cerevisiae deletion strains, locus YNL307C, strain MCK1, active compounds read low 0.994 | S. cerevisiae deletion strains, locus YNL322C, strain KRE1 (second series), active compounds read low 1.02 | S. cerevisiae deletion strains, locus YNL322C, strain KRE1, active compounds read low 1.01 | S. cerevisiae deletion strains, locus YNR049C, strain mso1, active compounds read low 1 | S. cerevisiae deletion strains, locus YNR052C, strain pop2, active compounds read low 1 | S. cerevisiae deletion strains, locus YOL006C, strain TOP1, active compounds read low 1.01 | S. cerevisiae deletion strains, locus YOL012C, strain htz1 0.797 | S. cerevisiae deletion strains, locus YOL147C, strain pex11, active compounds read low 0.994 | S. cerevisiae deletion strains, locus YOR001W, strain rrp6, active compounds read low 0.998 | S. cerevisiae deletion strains, locus YOR061W, strain CKA2, active compounds read low 1.01 | S. cerevisiae deletion strains, locus YOR069W, strain VPS5, active compounds read low 1.01 | S. cerevisiae deletion strains, locus YOR070C, strain gyp1, active compounds read low 1.03 | S. cerevisiae deletion strains, locus YOR080W, strain dia2, active compounds read low 1.04 | S. cerevisiae deletion strains, locus YOR083W, strain WHI5, active compounds read low 1.04 | S. cerevisiae deletion strains, locus YOR106W, strain vam3, active compounds read low 1.06 | S. cerevisiae deletion strains, locus YOR136W, strain idh2, active compounds read low 0.984 | S. cerevisiae deletion strains, locus YOR144C, strain elg1, active compounds read low 0.996 | S. cerevisiae deletion strains, locus YOR184W, strain ser1, active compounds read low 0.982 | S. cerevisiae deletion strains, locus YOR231W, strain MKK1, active compounds read low 0.992 | S. cerevisiae deletion strains, locus YOR265W, strain rbl2, active compounds read low 0.998 | S. cerevisiae deletion strains, locus YOR270C, strain vph1, active compounds read low 1.11 | S. cerevisiae deletion strains, locus YOR290C, strain snf2, active compounds read low 1.06 | S. cerevisiae deletion strains, locus YOR316C, strain cot1, active compounds read low 0.99 | S. cerevisiae deletion strains, locus YPL051W, strain arl3, active compounds read low 1.01 | S. cerevisiae deletion strains, locus YPL055C, strain LGE1, active compounds read low 1.02 | S. cerevisiae deletion strains, locus YPL078C, strain atp4, active compounds read low 1.05 | S. cerevisiae deletion strains, locus YPL106C, strain sse1, active compounds read low 0.995 | S. cerevisiae deletion strains, locus YPL240C, strain hsp82, active compounds read low 1.01 | S. cerevisiae deletion strains, locus YPL241C, strain CIN2, active compounds read low 0.988 | S. cerevisiae deletion strains, locus YPL256C, strain CLN2, active compounds read low 1.04 | S. cerevisiae deletion strains, locus YPR119W, strain clb2, active compounds read low 0.984 | S. cerevisiae deletion strains, locus YPR141C, strain kar3, active compounds read low 0.987 | S. cerevisiae deletion strains, locus YPR163C, strain tif3, active compounds read low 0.99 | S. cerevisiae deletion strains, locus YPR167C, strain met16, active compounds read low 0.974 | S. cerevisiae deletion strains, strain wtn01, active compounds read low 0.991 | S. cerevisiae strains, strain wild type, active compounds read low 1
